# Reference: PubChem BioAssay
# Results filed as inconclusive are left out. The source made the active and inactive calls. Unless noted, the rule behind the calls is not given here.
# Columns and labels:
# [1] = HTB85 osteosarcoma cell growth inhibition, synergistic combos for chromothripsis tumors, BGB or cisplatin IC20 combos (AID 1671453); settings: HTB85 osteosarcoma cells, drug combinations, stronger effect = higher value;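 note: cells exposed for 96 hours before readout; 0% = vehicle DMSO and 100% = high DMSO killing control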
# [2] = CRL2098 osteosarcoma cell growth inhibition, synergistic combos for chromothripsis tumors, BGB or cisplatin IC20 combos (AID 1671454; in the data active = inhibition above about 80%;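 note: cells exposed for 96 h before readout; 0% = vehicle DMSO and 100% = killing by high DMSO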); settings: CRL2098 osteosarcoma cells, drug combinations, stronger effect = higher value
# [3] = HD-MB03 medulloblastoma cell growth inhibition, synergistic combos for chromothripsis tumors, BGB or cisplatin IC20 combos (AID 1671455; in the data active = inhibition above about 83%;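 note: 0% = vehicle DMSO and 100% = high DMSO as cytotoxic control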); settings: HD-MB03 medulloblastoma cells, stronger effect = higher value
# [4] = UWB1.289 ovarian carcinoma cell growth inhibition, synergistic combos for chromothripsis tumors, BGB or cisplatin combos (AID 1671456; in the data active = inhibition above about 80%;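 note: cells exposed to compound for four days; 0% = vehicle DMSO and 100% = killing by high DMSO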); settings: UWB1.289 ovarian carcinoma cells, stronger effect = higher value
# [5] = LFS_MB_2R medulloblastoma cell growth inhibition, synergistic combos for chromothripsis tumors, cisplatin combos (AID 1671457; in the data active = inhibition above about 80%;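 note: cells exposed to compound for four days before readout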); settings: LFS_MB_2R medulloblastoma cells, stronger effect = higher value
# [6] = MDA-MB-436 breast carcinoma cell growth inhibition, synergistic combos for chromothripsis tumors, BGB or cisplatin combos (AID 1671458); settings: MDA-MB-436 breast carcinoma growth inhibition, drug combinations, stronger effect = higher value;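 note: cells exposed for 96 hours; 0% = vehicle DMSO and 100% = killing by high DMSO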
# [7] = UWB1.289_BRCA1 ovarian cancer growth, cell-based, BGB or cisplatin combinations (AID 1671459; in the data active = inhibition above about 80%); settings: UWB1.289 BRCA1 ovarian carcinoma, drug combinations, stronger effect = higher value
# [8] = human astrocyte viability loss, single and combined drugs, cytotoxicity control for chromothriptic childhood tumor combination screen, cell-based, BGB or cisplatin IC20 combos (AID 1671460; in the data active = inhibition above about 80%;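 note: cells exposed to compounds for 96 hours before viability readout; 0% = vehicle and 100% = killing control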); settings: Human astrocytes, drug combinations, stronger effect = higher value
# [9] = growth inhibition of BT084 medulloblastoma cells, cell-based, ICGC_MB145, cisplatin and BGB IC40 combos (AID 1671461; in the data active = inhibition above about 80%;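 note: cells exposed to drugs for 96 hours; 0% = vehicle DMSO and 100% = high DMSO full killing control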); settings: drug combinations, stronger effect = higher value
# [10] = growth inhibition of RCMB18 medulloblastoma cells, cell-based, cisplatin and BGB IC40 combos (AID 1671462; in the data active = inhibition above about 80%;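 note: cells exposed to compound for four days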); settings: stronger effect = higher value
# [11] = growth inhibition of CRL1545 osteosarcoma cells, cell-based, cisplatin and BGB IC20 combos (AID 1671464; in the data active = inhibition above about 80%;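 note: cells exposed to compound for 96 hours before readout; 0% = vehicle DMSO and 100% = high DMSO killing control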); settings: stronger effect = higher value
# [12] = circadian clock period modulators, cell-based, LOPAC library, luminescence reporter (AID 2774); settings: circadian reporter cells, at 7 µM, actives lie on both sides;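 note: values are relative to mean of DMSO wells on each plate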
# [13] = target: ATP-dependent translocase ABCB1 (Homo sapiens) (UniProt P08183); assay: MDR1 (ABCB1) efflux transporter inhibition, cell-based (AID 377; in the data active = fluorescence slope change above about 50%); settings: MDR1-expressing cells, fluorescent substrate accumulation slope; stronger effect = higher value; concentration not given here
# [14] = hESC survival regulators, cell-based (AID 493140); settings: human embryonic stem cell survival screen; stronger effect = higher value;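 note: cells exposed to compounds for four days before counting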
# [15] = tested on: Hepatitis C virus NS3 helicase; assay: HCV NS3 helicase inhibitors, primary screen, biochemical, fluorescence polarization, LOPAC1280 library (AID 687035; in the data active = inhibition above about 37%); settings: Purified HCV NS3 helicase, Cy5-dT15 ssDNA binding fluorescence polarization; stronger effect = higher value; concentration not given here
# [16] = Cy5 fluorescence quenching or enhancement artefacts, artefact control for HCV NS3 helicase inhibitor project, biochemical, LOPAC1280 (AID 687037); settings: Cy5-DNA-NS3h complex fluorescence interference counterscreen
# [17] = liver-stage malaria parasite growth inhibition, primary screen, cell-based, HepG2, luciferase luminescence, HepG2 viability (AID 624349; in the data active = parasite load remaining mostly below about 12%, no sharp cut-off; inactive = mostly above about 10%;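 note: 100% = mean of DMSO negative control wells on the same plate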); settings: P. berghei liver stage in HepG2, luciferase luminescence, concentration not given here; parasite load remaining: stronger effect = lower value; viability: measured here: HepG2 viability without parasites
# [18] = measured here: combination with cisplatin, at 0.5 µM
# ATP-dependent translocase ABCB1 (Homo sapiens), sequence (P08183 whole entry, looked up): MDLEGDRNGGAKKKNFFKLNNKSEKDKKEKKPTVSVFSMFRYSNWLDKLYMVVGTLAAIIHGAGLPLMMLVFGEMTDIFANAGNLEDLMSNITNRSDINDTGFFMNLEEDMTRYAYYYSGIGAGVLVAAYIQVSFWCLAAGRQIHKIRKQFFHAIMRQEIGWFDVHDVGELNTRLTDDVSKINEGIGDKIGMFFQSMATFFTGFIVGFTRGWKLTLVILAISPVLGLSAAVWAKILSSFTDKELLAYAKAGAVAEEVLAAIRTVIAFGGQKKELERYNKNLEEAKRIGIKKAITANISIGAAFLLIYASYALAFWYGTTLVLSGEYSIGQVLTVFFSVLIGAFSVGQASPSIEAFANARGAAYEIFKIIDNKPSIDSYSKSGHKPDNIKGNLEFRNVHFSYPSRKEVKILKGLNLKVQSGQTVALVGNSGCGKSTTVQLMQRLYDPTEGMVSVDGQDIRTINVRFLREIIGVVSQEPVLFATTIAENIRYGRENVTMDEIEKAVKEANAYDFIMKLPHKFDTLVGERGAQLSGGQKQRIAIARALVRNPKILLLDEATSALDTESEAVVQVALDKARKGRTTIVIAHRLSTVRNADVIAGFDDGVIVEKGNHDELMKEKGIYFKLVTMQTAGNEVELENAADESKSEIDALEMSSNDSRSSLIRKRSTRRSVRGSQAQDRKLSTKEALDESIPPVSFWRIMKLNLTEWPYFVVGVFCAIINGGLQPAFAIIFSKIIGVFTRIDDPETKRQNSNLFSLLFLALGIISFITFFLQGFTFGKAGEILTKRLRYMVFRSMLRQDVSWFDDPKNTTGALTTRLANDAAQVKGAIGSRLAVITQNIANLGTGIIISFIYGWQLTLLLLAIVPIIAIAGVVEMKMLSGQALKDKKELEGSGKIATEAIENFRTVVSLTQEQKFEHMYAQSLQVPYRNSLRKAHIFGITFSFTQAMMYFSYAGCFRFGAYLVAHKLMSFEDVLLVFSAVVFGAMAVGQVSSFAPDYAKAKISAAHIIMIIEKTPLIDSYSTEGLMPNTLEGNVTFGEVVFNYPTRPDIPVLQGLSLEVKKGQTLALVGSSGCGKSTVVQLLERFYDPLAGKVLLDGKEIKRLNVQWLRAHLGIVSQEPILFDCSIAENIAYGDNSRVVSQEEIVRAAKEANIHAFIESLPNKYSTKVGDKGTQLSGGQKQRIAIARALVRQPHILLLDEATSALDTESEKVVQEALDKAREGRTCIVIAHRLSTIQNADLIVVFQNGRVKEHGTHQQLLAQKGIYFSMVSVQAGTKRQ
compound,measurement,setting,value
NC(Cc1ccc(N(CCCl)CCCl)cc1)C(=O)O (stereo not drawn),inhibition,"[1]; measured here: with cisplatin IC20, at 0.5 µM",-13.1%
same,inhibition,"[1]; measured here: with cisplatin IC20, at 5 µM",74.4%
same,inhibition,"[1]; single agent, at 5 µM",59.9%
same,inhibition,[2]; at 0.5 µM,-91.3% (inactive)
same,inhibition,"[2]; measured here: combination with BGB at IC20, at 0.5 µM",-104%
same,inhibition,"[2]; measured here: combination with cisplatin at IC20, at 0.5 µM",-99.5%
same,inhibition,[3]; at 0.5 µM,12.1% (inactive)
same,inhibition,"[3]; measured here: combo with BGB at IC20, at 0.5 µM",19.3%
same,inhibition,"[3]; measured here: combo with cisplatin at IC20, at 0.5 µM",20.5%
same,inhibition,[4]; at 0.5 µM,-2.07% (inactive)
same,inhibition,"[4]; measured here: inhibition with BGB combination, at 0.05 µM",-36%
same,inhibition,"[4]; measured here: inhibition with cisplatin combination, at 0.05 µM",-22.5%
same,inhibition,[5]; at 0.5 µM,-18.9% (inactive)
same,inhibition,[5]; [18],-23.8%
same,inhibition,"[5]; measured here: combination with cisplatin, at 5 µM",-58.8%
same,inhibition,[6]; at 0.5 µM,10.4% (inactive)
same,inhibition,"[6]; measured here: BGB combination, at 0.5 µM",2.27%
same,inhibition,"[6]; measured here: BGB combination, at 5 µM",8.02%
same,inhibition,"[6]; measured here: cisplatin combination, at 0.5 µM",6.39%
same,inhibition,"[6]; measured here: cisplatin combination, at 5 µM",33.3%
same,inhibition,"[7]; BGB combination, concentration series, at 5 µM",31.5%
same,inhibition,[7]; at 0.5 µM,4.15% (inactive)
same,inhibition,"[7]; cisplatin combination, concentration series, at 5 µM",41.4%
same,inhibition,[8]; at 0.5 µM,16.9% (inactive)
same,inhibition,"[8]; measured here: combo with BGB IC20, at 0.5 µM",22.5%
same,inhibition,"[8]; measured here: combo with cisplatin IC20, at 0.5 µM",4.4%
same,inhibition,[9]; at 0.5 µM,-14.6% (inactive)
same,inhibition,"[9]; cisplatin combination, at 0.5 µM",5.86%
same,inhibition,"[9]; cisplatin combination, at 5 µM",35.1%
same,inhibition,"[9]; measured here: BGB IC40 combination 0.05 uM, at 0.05 µM",-5.01%
same,inhibition,"[9]; single agent, at 5 µM",-20.7%
same,inhibition,[10]; at 0.5 µM,-26.4% (inactive)
same,inhibition,"[10]; cisplatin combo, at 5 µM",81.5%
same,inhibition,"[10]; measured here: BGB IC40 combination, at 0.05 µM",-33.2%
same,inhibition,[10]; [18],-31.6%
same,inhibition,"[10]; single agent, at 5 µM",-6.56%
same,inhibition,[11]; at 0.5 µM,-21.6% (inactive)
same,inhibition,"[11]; measured here: with BGB IC20 combination, at 0.5 µM",-14.9%
same,inhibition,"[11]; measured here: with cisplatin IC20 combination, at 0.5 µM",-27.8%
same,inhibition,"[11]; single agent, at 0.05 µM",-31.8%
same,inhibition,"[11]; single agent, at 5 µM",43.7%
CC(O)C(C)OC(=O)[C@@H]1C[C@@H]2c3cccc4c3c(cn4C(C)C)C[C@H]2N(C)C1 (stereo partly drawn),period change,[12],0.035 h (inactive)
C=C(C(=O)OC1CC2[C@@H]3O[C@@H]3[C@@H](C1)N2C)c1ccccc1 (stereo partly drawn),fluorescence slope change,[13],4.6% (inactive)
C=C[C@@H]1CN2CCC1C[C@@H]2[C@@H](O)c1ccnc2ccccc12 (stereo partly drawn),fluorescence slope change,[13],13.4% (inactive)
CO[C@@H]1C=C2CCN(C)[C@@H]2C2c3cc4c(cc3C(=O)OC21)OCO4 (stereo partly drawn),fluorescence slope change,[13],12.6% (inactive)
same,survival,[14],4.75 (inactive)
CCN(CC)C(=O)N[C@H]1C[C@@H]2c3cccc4[nH]cc(c34)C[C@H]2N(C)C1,survival,[14],6 (inactive)
CN1C2CCC1CC(OC1c3ccccc3CCc3ccccc31)C2 (stereo not drawn),survival,[14],0.75 (inactive)
C#CC1(O)CC[C@H]2[C@@H]3CCC4=CCCC[C@@H]4[C@H]3CC[C@@]21C (stereo partly drawn),survival,[14],37.7 (inactive)
CCOC(=O)NC1=C(N2CC2)C(=O)C(NC(=O)OCC)=C(N2CC2)C1=O,fluorescence slope change,[13],17.2% (inactive)
COc1cc(CC(C)N)c(OC)cc1I (stereo not drawn),period change,[12],-0.11 h (inactive)
same,inhibition,[15],-3% (inactive)
same,fluorescence ratio (interference),[16],1 (inactive)
CN1[C@@H]2CCC[C@H]1CC(=O)C2,fluorescence slope change,[13],53.5% (active)
CCN1C[C@]2(COC)CC[C@H](OC)[C@]34C5C[C@@H]6[C@@H](OC)CC7(OCO[C@]7([C@H]13)[C@@H](O)C24)C5[C@H]6OC (stereo partly drawn),fluorescence slope change,[13],13% (inactive)
same,survival,[14],6.42 (inactive)
CN1CCc2cc3c(c4c2C1Cc1ccccc1-4)OCO3 (stereo not drawn),fluorescence slope change,[13],11.3% (inactive)
C=C[C@]12CN(C)C3C4COC(CC41)[C@]1(C(=O)Nc4ccccc41)[C@@H]32 (stereo partly drawn),fluorescence slope change,[13],13.5% (inactive)
same,survival,[14],4 (inactive)
CCCn1c(C)c(C(=O)c2ccc3ccccc3c2)c2ccccc21,period change,[12],-0.02 h (inactive)
same,inhibition,[15],-4% (inactive)
same,fluorescence ratio (interference),[16],1 (inactive)
CCCCCCCCCCCCCCC[C@@H](O)[C@@H](N)COP(=O)(O)O,survival,[14],93.8 (inactive)
C#C[C@]1(O)CCC2C3CCC4=CC(=O)CC[C@]4(C)C3CC[C@@]21C (stereo partly drawn),fluorescence slope change,[13],63.9% (active)
same,survival,[14],10.7 (inactive)
same,parasite load remaining,[17],97.8% (inactive)
same,viability,[17],86.3%
COc1cc(C(=O)OC2CC3CCC(C2)N3C)ccc1O (stereo not drawn),fluorescence slope change,[13],5.8% (inactive)
same,survival,[14],1.67 (inactive)
CN1[C@@H](C[C@@H](O)c2ccccc2)CCC[C@H]1C[C@H](O)c1ccccc1,fluorescence slope change,[13],85.7% (active)
C=C(C)[C@@H]1[C@H]2OC(=O)[C@@H]1[C@]1(O)C[C@H]3O[C@]34C(=O)OC2[C@]14C (stereo partly drawn),fluorescence slope change,[13],18.3% (inactive)
same,survival,[14],4 (inactive)
NCCC(O)C(=O)NC1CC(N)C(OC2OC(CN)C(O)[C@H](O)[C@@H]2N)[C@H](OC2O[C@H](CO)[C@@H](O)[C@@H]2O)[C@@H]1O (stereo partly drawn),fluorescence slope change,[13],51.6% (active)
same,survival,[14],4.17 (inactive)
CC[C@@H](C)C(=O)O[C@H]1[C@H](O)[C@H]2[C@@H](CN3C[C@@H](C)CC[C@H]3[C@@]2(C)O)C2C[C@]34O[C@@]5(O)[C@@H](OC(=O)C(C)(O)CC)CC[C@@]3(C)[C@@H]5[C@@H](OC(C)=O)[C@@H](OC(C)=O)[C@H]4[C@@]21O (stereo partly drawn),fluorescence slope change,[13],24.2% (inactive)
same,survival,[14],6.33 (inactive)
same,parasite load remaining,[17],72.4% (inactive)
same,viability,[17],77.1%
CC[C@H](CO)NC(=O)[C@@H]1C=C2c3cccc4[nH]cc(c34)C[C@H]2N(C)C1,fluorescence slope change,[13],0.6% (inactive)
same,parasite load remaining,[17],67.8% (inactive)
same,viability,[17],73.1%
CCN1C[C@]2(COC)CC[C@H](O)[C@@]34C5C[C@H]6C(OC)C5[C@](O)(C[C@H]6OC)C(O)(C(OC)C23)[C@@H]14 (stereo partly drawn),fluorescence slope change,[13],-9.9% (inactive)
same,survival,[14],4 (inactive)
